Measured values published in PubChem BioAssay AID623877 (Johns Hopkins Ion Channel Center, 2012).
The whole screen tested about 340,000 compounds, of which about 1,000 (0.29%) were called active.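 The calls were made as follows: active = fluorescence-ratio B-score plate-corrected deviation score at least 3 library SD below zero, with starting fluorescence score within 5 deviations; inactive = the rest.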 The sample as a whole holds a higher share of actives than the screen did.

What follows are compounds tested against Anoctamin-1 (Mus musculus) (UniProt Q8BHY3) (assay: mouse ANO1 channel activation – cell-based, HTS, primary screen (AID 623877;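 as to B-score: channel opened by trigger with iodide after compound preincubation; score built on the fluorescence ratio of max minus min over baseline; more negative score means more quench and so TMEM16A activation or potentiation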)). Conditions: HEK293 TMEM16A/YFP-H148Q/I152L, iodide quench fluorescence, at 10 µM; stronger effect = lower value.
Sequence of Anoctamin-1 (Mus musculus) (Q8BHY3 whole entry, looked up): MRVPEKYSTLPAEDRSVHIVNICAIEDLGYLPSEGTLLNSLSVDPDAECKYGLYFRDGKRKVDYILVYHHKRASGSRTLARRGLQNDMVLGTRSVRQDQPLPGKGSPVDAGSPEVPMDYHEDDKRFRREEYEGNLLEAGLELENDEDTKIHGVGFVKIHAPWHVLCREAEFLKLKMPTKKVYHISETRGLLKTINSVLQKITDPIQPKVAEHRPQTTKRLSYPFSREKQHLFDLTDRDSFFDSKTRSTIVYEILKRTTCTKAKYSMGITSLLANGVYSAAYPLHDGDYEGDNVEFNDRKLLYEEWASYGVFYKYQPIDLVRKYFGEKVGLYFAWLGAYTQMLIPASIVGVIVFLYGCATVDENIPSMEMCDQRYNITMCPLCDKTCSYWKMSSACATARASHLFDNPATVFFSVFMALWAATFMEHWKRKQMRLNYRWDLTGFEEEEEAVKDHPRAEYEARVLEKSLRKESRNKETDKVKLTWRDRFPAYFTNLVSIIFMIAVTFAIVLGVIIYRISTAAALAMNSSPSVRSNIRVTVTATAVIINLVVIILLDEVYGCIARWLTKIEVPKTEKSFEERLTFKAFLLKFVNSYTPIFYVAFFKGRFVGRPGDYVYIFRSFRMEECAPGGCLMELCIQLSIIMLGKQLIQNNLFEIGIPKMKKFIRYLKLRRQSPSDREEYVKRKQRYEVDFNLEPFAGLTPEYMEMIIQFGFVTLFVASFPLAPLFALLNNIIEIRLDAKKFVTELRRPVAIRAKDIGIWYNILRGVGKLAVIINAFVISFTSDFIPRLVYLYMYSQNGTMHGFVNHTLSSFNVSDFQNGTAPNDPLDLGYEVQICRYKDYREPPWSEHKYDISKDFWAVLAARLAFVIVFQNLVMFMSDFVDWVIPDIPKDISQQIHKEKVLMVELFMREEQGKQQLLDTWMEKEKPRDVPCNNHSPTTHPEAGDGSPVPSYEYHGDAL

Row | Compound | B-score
1 | CCn1ccnc1CN(C)Cc1nc(-c2ccc3c(c2)OCO3)no1 | inactive
2 | Cc1noc(/C=C/c2ccco2)c1S(=O)(=O)N1CCC(C(=O)Nc2ccc(Cl)cn2)CC1 | inactive
3 | CCOc1ccc(N(CC(=O)NC2CCCCCC2)S(=O)(=O)c2c(C)[nH]c(=O)[nH]c2=O)cc1 | inactive
4 | Nn1c(SCC(=O)NC2CCCc3ccccc32)nnc1C1CC1 (centres undefined) | inactive
5 | CC(C)c1nc2oc3c(N4CCN(C)CC4)ncnc3c2c2c1CCC2 | inactive
6 | Cc1cccc(CC(=O)Nc2c3c(nn2-c2cccc(Cl)c2)CS(=O)C3)c1 (centres undefined) | inactive
7 | COc1cc(C)c(C)cc1S(=O)(=O)N1CCCc2ccccc21 | -10.8 (active)
8 | O=C(CSc1ccccn1)N1CCN(S(=O)(=O)c2ccc(Cl)cc2)CC1 | inactive
9 | CCOC(=O)c1c(/N=C/C2C(=O)CC(C)(C)CC2=O)sc(C)c1C | inactive
10 | COC1=NC2=NCCN2C(OC)=N1 | inactive
11 | Cc1ccc(S(=O)(=O)NC(C(=O)N2CCOCCOCCOCCOCC2)c2ccccc2)cc1 (centres undefined) | inactive
12 | Cc1ccc(CCNC(=O)C2CCN(S(=O)(=O)N3CCCC3)CC2)cc1 | inactive
13 | O=c1[nH]c(=S)[nH]c(O)c1/C=C1\C=Nc2ccccc21 | inactive
14 | C#CCOCCOCCOCCNc1nc(N2CCN(C(=O)Cn3cc(CCO)nn3)CC2)nc(N2CCN(C(=O)[C@H](CCCCN)n3cc(CCCC)nn3)CC2)n1 | inactive
15 | O=c1oc2ccccc2c(=O)c2ccccc12 | inactive
16 | CC(=O)OC(C)C[N+](C)(C)C (centres undefined) | -7.27 (active)
17 | COc1cccc(C(=O)N2CCC(n3nccc3NC(=O)C3CCOC3)CC2)c1 (centres undefined) | inactive
18 | COc1ccc(NC(C(=O)Nc2cccc(C(C)=O)c2)c2ccccc2)cc1 (centres undefined) | inactive
19 | Cc1cc(=O)n2nc(N3CCCC(C(=O)NCc4ccc(Cl)cc4)C3)sc2n1 (centres undefined) | inactive
20 | O=C(CN1CCN(c2ccccc2O)CC1)NC(=O)NCc1ccccc1 | inactive
21 | Cc1cc(C)cc(NC(=O)CN2C(=O)c3ccccc3C2=O)c1 | inactive
22 | CCn1c(SCC(=O)Nc2ccc3c(c2)OCCO3)nnc1-c1ccncc1 | inactive

Row | Compound | B-score
23 | OCC(O)C1OCOC(C(O)CO)C1O (centres undefined) | inactive
24 | COc1cc(NC(=S)NCc2ccc(S(N)(=O)=O)cc2)cc(OC)c1 | inactive
25 | O=C1c2ccccc2S(=O)(=O)c2cc(N3CCN(c4ccccn4)CC3)ccc21 | -5.73 (active)
26 | O=C(c1ccc(Cl)c(S(=O)(=O)N2CCCCCC2)c1)N1CCN(c2ccc(O)cc2)CC1 | -41.2 (active)
27 | CCc1cccc(NC(=O)COC(=O)C2CCN(c3ccc(C(F)(F)F)cn3)CC2)c1 | inactive
28 | NC(=O)N1CCCC1C(=O)Nc1ccc(Cl)c(Cl)c1 (centres undefined) | inactive
29 | CCCS(=O)(=O)N1CCCC(C(=O)NCc2ccco2)C1 (centres undefined) | inactive
30 | COc1ccc(C(CCN(Cc2ccc(OC)c(OC)c2)C(=O)CCl)c2ccccc2)cc1 (centres undefined) | inactive
31 | COc1ccc(NC(=O)C2C3C=CC(C3)C2C(=O)NCc2ccccn2)c(OC)c1 (centres undefined) | inactive
32 | COc1cccc2c1OCC(CN1CCN(C3CCCCC3)C(CCO)C1)=C2 (centres undefined) | inactive
33 | COc1ccc(N=C2C=CC(=O)O2)cc1 | inactive
34 | Nc1ccc2c(c1)C(=Cc1cccnc1)c1ccccc1-2 | inactive
35 | COc1ccc(CNC(=O)CN(Cc2ccc(Cl)cc2)S(C)(=O)=O)cc1 | inactive
36 | COc1ccc(NC(=S)Nc2ccc(S(N)(=O)=O)cc2)c(C)c1 | -4.58 (active)
37 | O=C(CN1CCN(S(=O)(=O)c2cccc(Cl)c2)CC1)N1CCCCC1 | inactive
38 | CCN(CC)S(=O)(=O)c1ccc(NC(=O)c2cnc(C)cn2)cc1 | inactive
39 | Cc1cc(=O)[nH]c(SCC(=O)Nc2ccc(Br)cc2)n1 | inactive
40 | O=C(Oc1ccccc1)Oc1ccc2c(c1)oc(=O)c1ccccc12 | inactive
41 | COc1ccc(NC(=O)CSc2nc(NS(=O)(=O)c3ccc(C)cc3)cc(=O)[nH]2)cc1 | inactive
42 | COc1ccccc1N1CCN(C(=O)c2ccc(Cl)c(S(=O)(=O)N3CCCC3)c2)CC1 | inactive
43 | C#CCOCCOCCOCCNc1nc(N2CCN(C(=O)[C@H](C(C)C)n3cc(CCO)nn3)CC2)nc(N2CCN(C(=O)[C@H]([C@@H](C)CC)n3cc(CCCN=C(N)N)nn3)CC2)n1 | inactive
44 | Cc1ccc2nc(N3C(=O)C(O)=C(C(=O)c4ccco4)C3c3cccc(O)c3)sc2c1 (centres undefined) | inactive

Row | Compound | B-score
45 | COCCNC(=O)CSc1nc2c(n1-c1ccccc1)CCCC2 | inactive
46 | Nn1c(SCC(=O)NC2CCCC2)nnc1-c1ccccc1F | -15.8 (active)
47 | Cc1cc(OC(=O)c2ccc(Cl)cc2)cc(=O)n1C | inactive
48 | COC(=O)Cc1c(-c2[nH]c3ccccc3c2CC(=O)OC)[nH]c2ccccc12 | inactive
49 | Cc1c(C(=O)NC(=S)NCc2cccnc2)oc2ccccc12 | -24.9 (active)
50 | O=C(CNc1ccccc1N1CCCC1=O)Nc1cc(Cl)ccc1-n1cncn1 | inactive
51 | CCCCN1CCNC1=S | inactive
52 | Cc1ccc(NC(=O)CSc2nc(CSc3ccc(C)cc3)cc(=O)[nH]2)cc1 | -12.6 (active)
53 | Cc1ccc(NS(=O)(=O)c2ccc3c(c2)oc(=O)n3C)c(C)c1 | inactive
54 | CC(=O)OCC1(O)CC23CCC4c5ccoc5CCC4(C)C2CCC1C3 (centres undefined) | -17.2 (active)
55 | COc1ccc(-c2ccnc(SCC(=O)N3CCOCC3)n2)cc1 | inactive
56 | Cc1cc(C)n2nc(C(=O)NC(C)(C)C)nc2n1 | -4.58 (active)
57 | Oc1cc2c(cc1O)CN(C(=S)NCCc1ccc(Cl)cc1)CCC2 | inactive
58 | Nc1nc(NC(=O)/C=C/c2ccccc2)nn1-c1ccccc1 | inactive
59 | C=CCC1=C/C(=C\c2c(N)n3nc(CC(=O)N4CCOCC4)sc3nc2=O)C=C(OC)C1=O | inactive
60 | C=CC[C@H](CC(=O)OC(C)(C)C)C(=O)OC[C@H]1CCCN1C(=O)[C@H](CC=C)CC(=O)N(CCO)Cc1ccccc1 | -5.89 (active)
61 | Cc1cc(C)c(-c2c(O)c3ccccc3n(C)c2=O)c(C)c1 | inactive
62 | CC(Sc1nncn1C)C(=O)Nc1cc(C(F)(F)F)ccc1N1CCOCC1 (centres undefined) | inactive
63 | Cc1ccc(S(=O)(=O)Nc2nc(C)cc(-n3nc(C)cc3C)n2)cc1 | inactive
64 | C=CCN(CC=C)CCOc1ccccc1[N+](=O)[O-] | inactive
65 | CC(=O)Nc1ccc(S(=O)(=O)NC(C)C(=O)OCC(=O)NC2CCCC2)cc1 (centres undefined) | inactive
66 | C=CC[C@H](CC(=O)N(CCO)Cc1ccccc1)C(=O)N[C@@H](COC(=O)[C@@H](CC=C)Cc1ccc(F)cc1)Cc1ccccc1 | inactive

Row | Compound | B-score
67 | Nn1c(SCC(=O)NC(=O)NC2CCCC2)nnc1-c1ccccc1F | inactive
68 | COC(=O)c1ccc(C(NC(=O)OCc2ccccc2)/C(F)=C/[C@@H](C)C(=O)O)cc1 (some centres undefined) | inactive
69 | CCOC(=O)CSc1nnc(CNC(=O)Cc2ccccc2)n1-c1ccccc1OC | inactive
70 | COc1ccc(Nc2nc(-c3cccnc3)nc3ccccc23)cn1 | -6.47 (active)
71 | CCn1c(COc2c(C)cccc2C)nnc1SCc1nc2ccccc2c(=O)[nH]1 | -4.66 (active)
72 | CN(C)S(=O)(=O)c1ccc(C(=O)NCCN=C2NS(=O)(=O)c3ccccc32)cc1 | inactive
73 | CN(CCC(=O)Nc1cc(S(=O)(=O)N(C)C)ccc1Cl)CC(=O)Nc1ccc(F)cc1 | inactive
74 | COc1ccc(S(=O)(=O)N2CCCCCC2)cc1C(=O)N(C)Cc1cccc(OC)c1OC | -5.67 (active)
75 | O=C(CCNC(=O)c1ccc([N+](=O)[O-])cc1)NC1CCCCC1 | inactive
76 | COC(=O)/C=C\C(=O)Nc1cccc([N+](=O)[O-])c1 | -4.72 (active)
77 | CN(c1ccc(OCC(=O)OCC(=O)Nc2cccc([N+](=O)[O-])c2)cc1)S(=O)(=O)c1ccc(F)cc1 | inactive
78 | CC(=O)c1cc(NC(=O)c2ccccc2)c(=O)oc1/C=C/N(C)C | -6.65 (active)
79 | C/C(=N\NC(=O)c1cccnc1)c1ccc(-n2ccnc2)cc1 | inactive
80 | COc1ccc(OC)c(NC(=O)CSc2nc(N)c(-c3ccccc3)c(=O)[nH]2)c1 | inactive
81 | COc1ccc(-c2onc3ccc(C(C)=O)cc23)cc1 | -5.14 (active)
82 | CCCSc1ncccc1C(=O)O | inactive
83 | COc1cc(NC(=O)c2ccccc2)c(OC)cc1NC(=O)Cc1ccccc1 | inactive
84 | O=C(CN1CCCSc2ccccc21)N1CCN(S(=O)(=O)c2ccccc2)CC1 | inactive
85 | Cc1cccc(C)c1NC(=O)C1CCCN1C(=O)OC(C)(C)C (centres undefined) | inactive
86 | O=C(CSc1nncs1)NC1CCCc2ccccc21 (centres undefined) | inactive
87 | CCOC(=O)C1(Cc2ccc(O)cc2)NC(c2ccccc2F)C2C(=O)N(C)C(=O)C21 (centres undefined) | inactive
88 | CCCC(C(=O)n1nc(C)cc1C)C(NS(=O)(=O)c1ccc(C)cc1)c1ccccc1 (centres undefined) | -8.83 (active)

Row | Compound | B-score
89 | C#CCOCCOCCOCCNc1nc(N2CCN(C(=O)CCCCCCCCCCNC(=O)[C@H](CCCCN)n3cc(C)nn3)CC2)nc(N2CCN(C(=O)CCCCCCCCCCNC(=O)[C@H](CO)n3cc(CCCSC)nn3)CC2)n1 | -13.2 (active)
90 | N#CCSc1nn(-c2ccc(F)cc2)c(=S)s1 | inactive
91 | O=C(CN1CCN(Cc2ccc(F)cc2Cl)C1=O)NCc1cccs1 | inactive
92 | Nc1ccc2[nH]c(=S)sc2c1 | inactive
93 | C[C@H](NC(=O)c1nc[nH]c1C(=O)N[C@@H](C)C(=O)OC(C)(C)C)C(=O)OC(C)(C)C | inactive
94 | Cc1ccc(C(=O)NC(=S)NCc2cccnc2)cc1 | inactive
95 | COc1ccc(N(CCC(=O)NCCc2ccccc2)S(=O)(=O)c2ccc(C)cc2C)cc1 | inactive
96 | CC(=O)Nc1ccc(C(=O)Nc2cc(S(=O)(=O)N3CCOCC3)ccc2N2CCOCC2)cc1 | inactive
97 | Cn1c(=O)n(C)c2cc(S(=O)(=O)N3CCCc4ccccc43)ccc21 | inactive
98 | CCOC(=O)CNC(=O)CN1C(=O)CCSc2ccccc21 | inactive
99 | NC(=O)C1CCN(C(=O)c2cn(-c3ccccc3)nc2-c2cccnc2)CC1 | inactive
100 | O=C(C(Cl)Cl)N1CCN(c2ccccn2)CC1 | inactive
101 | CC(C)N(Cc1ccccc1)C(=S)Nc1ccc(OC(F)F)cc1 | inactive
102 | O=C(O)C1CCN1C1CCCCC1 (centres undefined) | -6.61 (active)
103 | O=C(c1c(F)cccc1Cl)N1CCN(c2ccccn2)CC1 | inactive
104 | CCNC(=O)NC(=O)C(C)OC(=O)c1cc(S(=O)(=O)N2CCCCCC2)ccc1OC (centres undefined) | inactive
105 | O=P(c1cccs1)(c1cccs1)c1cccs1 | inactive
106 | CCOC(=O)c1c(CC(C)C)csc1/N=C/C1=C(O)CCCC1=O | inactive
107 | COc1ccccc1N1CCN(CC(=O)Nc2ccnn2C2CCCC2)CC1 | inactive
108 | FC(F)(F)c1cccc(NC(=S)Nc2cccc(Cl)c2)c1 | -5.69 (active)
109 | CCCC(C)n1[nH]c(=O)c2c(C)cc(C)nc21 (centres undefined) | inactive
